Reference: PubChem BioAssay (EPA / NIEHS)
Inconclusive results are not listed. Calls of active or inactive are those of the source. Rule for the calls: active = hit-call score of the fitted dose curve at least 0.9, where 1 is the maximum; inconclusive = response in the unintended direction; inactive = score below 0.9.

The molecules below were run against human Phosphodiesterase 5 (PDE5), PDE5A (gene 8654) (UniProt O76074) (assay: NVS_ENZ_hPDE5: NovaScreen (NVS) Enzymatic Assay for human Phosphodiesterase 5 (PDE5) (AID 2283194)).
In short: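 Screening began in duplicate at 25 uM, with actives taken into concentration-response. Enzyme activity of recombinant PDE5 toward its substrate was measured at 1 h by fluorescence mobility-shift detection, relative to DMSO controls.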
With `CCNc1nc(Cl)nc(NC(C)(C)C#N)n1` the AC50 was 13.6 µM (active). `CN(C)[C@@H]1C(=O)C(C(N)=O)=C(O)[C@@]2(O)C(=O)C3=C(O)c4c(O)cccc4[C@@](C)(O)[C@H]3[C@H](O)[C@@H]12` was tested, and the AC50 was 6.97 µM (active). In the case of `CSc1nc(NC(C)C)nc(NC(C)C)n1`, the AC50 is reported as 5.79 µM (active). With `CC[C@H](C)[C@H]1O[C@]2(C=C[C@@H]1C)C[C@@H]1C[C@@H](C/C=C(\C)[C@@H](O[C@H]3C[C@H](OC)[C@@H](O[C@H]4C[C@H](OC)[C@@H](NC)[C@H](C)O4)[C@H](C)O3)[C@@H](C)/C=C/C=C3\CO[C@@H]4[C@H](O)C(C)=C[C@@H](C(=O)O1)[C@]34O)O2` the AC50 was 39.3 µM (active). For `C[Si](Cn1cncn1)(c1ccc(F)cc1)c1ccc(F)cc1`, the outcome was “inactive”.
